Activity data for 22 compounds are collected here from PubChem BioAssay.

The structures appear in SMILES notation.

Assay [1] addresses Tumor necrosis factor receptor superfamily member 10B (Homo sapiens) (UniProt O14763). The experiment in a line: viability loss of caspase-8 NB7 cells with TRAIL – with/without TRAIL, luminescence panel, confirmation (AID 651596). To be noted: NB7 neuroblastoma + caspase-8, TRAIL sensitization, NB7 Caspase-8, with TRAIL, mean of runs, at 10 µM, stronger effect = higher value.
Assay in assay [2]: as above
The settings on record: NB7 neuroblastoma + caspase-8, without TRAIL, NB7 Caspase-8, without TRAIL, mean of runs, at 10 µM.

Tumor necrosis factor receptor superfamily member 10B (Homo sapiens), sequence (O14763 whole entry, looked up): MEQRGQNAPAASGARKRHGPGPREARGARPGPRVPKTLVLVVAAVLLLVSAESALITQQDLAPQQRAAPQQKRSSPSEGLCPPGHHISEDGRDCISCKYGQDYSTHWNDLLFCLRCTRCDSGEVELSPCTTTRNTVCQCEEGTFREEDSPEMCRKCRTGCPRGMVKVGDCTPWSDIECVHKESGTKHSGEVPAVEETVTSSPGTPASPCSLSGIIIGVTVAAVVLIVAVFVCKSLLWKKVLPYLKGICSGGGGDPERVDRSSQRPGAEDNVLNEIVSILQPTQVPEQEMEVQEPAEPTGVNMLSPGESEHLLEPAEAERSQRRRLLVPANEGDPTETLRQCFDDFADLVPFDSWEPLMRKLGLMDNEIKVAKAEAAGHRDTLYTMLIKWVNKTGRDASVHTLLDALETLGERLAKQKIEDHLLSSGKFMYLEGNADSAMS

With `CCc1nc(N)nc(N)c1-c1ccc(NCCN)c([N+](=O)[O-])c1`, the activity worked out at 80.7% in assay [1] and 81.5% in assay [2].

`CCc1ccc(C(=O)Cn2ccsc2=N)cc1`: the activity stood at 66.5% in assay [1] and 66.6% in assay [2].

As to `Cc1cccc(NC(=O)c2nc[nH]c2C(=O)N[C@@H](CCCCNC(=O)OC(C)(C)C)C(=O)OC(C)(C)C)c1`, the activity was determined as 80.3% in assay [1] and 77% in assay [2].

Regarding `CC(=O)Nc1cccc(-c2csc(Nc3ccc(C)cn3)n2)c1`, the activity was found to be 49.5% in assay [1] and 30.4% in assay [2].

Regarding `Cc1ccc2nc(-c3ccc(NC(=O)CCS(=O)(=O)c4ccccc4)cc3)sc2c1`, the activity in assay [1] is 87.5%; in assay [2] it was 86.9%.

`CCOC(=O)c1cccc(N2C(N)=NC(N)=NC2(C)C)c1`: the activity in assay [1] was 52.6%; in assay [2] it was 69.5%.

Consider `O=C(Nc1nc2ccccc2[nH]1)c1ccccc1OC(F)F`, for which the values for the activity in assay [1] and in assay [2] were 76% and 82.2%, respectively.

Take `Cc1ccccc1C(=O)O/N=C(\N)c1ccncc1`: the activity amounted to 61.6% in assay [1] and 76.3% in assay [2].

For the compound `O=C(Nc1nc(-c2ccccn2)cs1)C12CC3CC(CC(O)(C3)C1)C2`, the activity stood at 66.8% in assay [1] and 78.4% in assay [2].

Turning to `N/C(Cc1ccc(Cl)c(Cl)c1)=N\OC(=O)c1cccs1`, the activity in assay [1] worked out at 49.6%; in assay [2] it was 39.5%.

On to `O=C(Nc1ccccn1)c1ccc(-c2ccccc2)cc1`, for which the activity in assay [1] is 87.6%; in assay [2] it was 88.4%.

Turning to `O=C(NCc1ccccc1)c1c(Cl)nc(Cl)c(Cl)c1Cl`, the activity in assay [1] amounted to 99.8%; in assay [2], 99.9%.

On to `COc1ccc(-c2nc3ccccc3[nH]2)cc1`, for which the activity in assay [1] amounted to 89%; in assay [2], 90.7%.

Regarding `CCc1nnc(NC(=O)c2nc(S(=O)(=O)Cc3cccc(C)c3)ncc2Cl)s1`, the activity worked out at 97.6% in assay [1] and 90.3% in assay [2].

Turning to `CCOc1ccccc1CNC(=O)C1CCN(c2nnc(C)c3c(C)n(-c4ccc(C)cc4)nc23)CC1`, the activity is 48.9% in assay [1] and 63.5% in assay [2].

Turning to `Cc1ccc(-c2cc(-c3ccccc3)no2)c(O)c1`, the results for the activity in assay [1] and in assay [2] were 71.8% and 60.2%, respectively.

With `CCCc1ccc(C(=O)NC(=O)c2ccccc2O)cc1`, the activity in assay [1] is 78.6%; in assay [2], 75.5%.

Turning to `Cc1ccc(C(=O)N/N=C\c2cccc(OC(=O)c3cccc(F)c3)c2)cn1`, the activity in assay [1] was found to be 37.2%; in assay [2] it was 36.8%.

Regarding `O=C(c1cc(-c2ccc(Cl)cc2Cl)on1)N1CCOCC1`, the activity was determined as 53.3% in assay [1] and 60.3% in assay [2].

Regarding `CCc1cc2c(COC(=O)c3cc(S(=O)(=O)N4CCOCC4)ccc3F)cc(=O)oc2cc1O`, the activity in assay [1] was 77.3%; in assay [2], 82.5%.

Turning to `Cc1ccc(NC(=O)c2ccc(C)cc2)cc1`, the activity was determined as 64.9% in assay [1] and 63.8% in assay [2].

Consider `CCC(C(=O)O/N=C(\N)c1ccccc1)c1ccccc1` (centres undefined), for which the activity in assay [1] is 81.9%; in assay [2], 81.6%.
